From PubChem BioAssay (NCATS) come the findings set out here.

Results filed as inconclusive are left out. A number with no mark means an inactive call. Activity calls are given as the source filed them. Calls follow the shape of the dose curve; as a rule, active = well fitted inhibition curve with a large enough effect in the repeat runs; inconclusive = weak or mixed curves; inactive = flat fitted curve, though single readings scatter.
% is scaled to controls: 0 for no effect and ±100 for the full control effect; potency is read from the fitted curve at half-maximal effect.

The target in the assay is Cytochrome P450 2D6 (Homo sapiens) (UniProt P10635). Briefly: Cytochrome P450 family 2 subfamily D member 6 (CYP2D6) small molecule antagonists: luciferase biochemical (cell-free) qHTS assay (AID 1645840). Also: nearly all actives have a fitted effect of over 55% in size. The conditions noted are these: P450-Glo CYP2D6 enzyme, luciferin luminescence, 1 h; series mostly up to 57.4 µM; activity change, negative = inhibition: at the top concentration. The protocol: National Center for Advancing Translational Sciences [NCATS] Assay Overview: Cytochrome P450 (CYP) enzymes are membrane-bound hemeproteins that play a key role in metabolism of drugs and xenobiotics. Assaying the effect of chemicals on CYP isozymes is useful to minimize the adverse drug reactions and toxicities in drug development process. Chemical compounds were tested for their effect on CYP enzyme activities by using P450-Glo (TM) screening systems (Promega Corporation, Madison, WI). These systems provide a luminescent method containing proluciferin substrates and are converted to luciferin products by CYP isozymes. The luciferin products formed are detected with a luciferin detection reagent, and the amount of light produced is proportional to CYP activity. P450-Glo (TM) CYP2D6 screening system (Catalog. No. V9890) was used to detect the compounds that interfere in CYP2D6 activity.
Sequence of Cytochrome P450 2D6 (Homo sapiens) (P10635 whole entry, looked up): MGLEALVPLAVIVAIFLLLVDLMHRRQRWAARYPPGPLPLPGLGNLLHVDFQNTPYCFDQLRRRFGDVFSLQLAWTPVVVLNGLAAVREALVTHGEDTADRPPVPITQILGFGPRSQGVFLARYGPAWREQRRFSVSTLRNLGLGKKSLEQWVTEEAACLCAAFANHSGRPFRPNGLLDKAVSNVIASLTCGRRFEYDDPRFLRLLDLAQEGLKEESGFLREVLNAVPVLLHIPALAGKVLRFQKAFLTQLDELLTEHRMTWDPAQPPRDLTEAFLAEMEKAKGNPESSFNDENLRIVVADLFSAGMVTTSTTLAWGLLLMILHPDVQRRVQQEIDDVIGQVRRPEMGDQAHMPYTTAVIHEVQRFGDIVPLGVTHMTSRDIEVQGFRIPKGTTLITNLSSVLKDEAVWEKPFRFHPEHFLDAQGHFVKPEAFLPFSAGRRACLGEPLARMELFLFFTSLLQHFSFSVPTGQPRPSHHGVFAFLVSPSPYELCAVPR
Assay Protocol Summary: Two ul of enzyme-substrate mix was dispensed into medium binding white/solid 1536-well plates (Greiner Bio-One North America Inc., Monroe, NC) using a Flying Reagent Dispenser (FRD, Aurora Discovery, San Diego, CA). […] The assay plates were incubated at room temperature for 10 min. Then 2 ul of NADPH regeneration solution was added to each well of the assay plates using an FRD and incubated at room temperature for 1 h. The reaction was stopped by adding 4 ul of detection reagent using an FRD and after 20 min incubation at room temperature, the luminescence signal was measured using a ViewLux plate reader (Perkin Elmer, Shelton, CT). Data were expressed as relative luminescence units.
In general terms: In qHTS, concentration-response curves come from the screen itself.
As to `CCCC(C)(COC(N)=O)COC(=O)NC(C)C` (stereo not given), the “activity change, negative = inhibition” value is 4.14%.
In the case of `CC(C)CC(N(C)C)C1(c2ccc(Cl)cc2)CCC1` (stereo not given), the Potency is 4.36 µM (active).
With `COc1ccccc1N1CCNCC1`, the “activity change, negative = inhibition” value is 1.31%.
Take `CO[C@]12CC[C@@]3(C[C@@H]1[C@](C)(O)C(C)(C)C)[C@@H]1Cc4ccc(O)c5c4[C@@]3(CCN1CC1CC1)[C@H]2O5`: the Potency is 0.353 µM (active).
For the compound `N[C@@H](Cc1ccc(Oc2cc(I)c(O)c(I)c2)c(I)c1)C(=O)O`, the Potency was 19.5 µM (active).
On to `OCCOc1ccccc1`, for which the “activity change, negative = inhibition” value is -7.93%.
Take `c1ccc(C2CC2)c(OCC2=NCCN2)c1`: the Potency is 4.36 µM (active).
As to `COc1ccc(Cc2nccc3cc(OC)c(OC)cc23)cc1OC`, the Potency was 4.9 µM (active).
On the same count and under the same terms, the value for `CN(C)[C@@H]1C(=O)C(C(N)=O)=C(O)[C@@]2(O)C(=O)C3=C(O)c4c(O)cccc4[C@@](C)(O)[C@H]3C[C@@H]12` was 15.5 µM (active).
On to `CCC(C(N)=O)N1CCCC1=O` (stereo not given), for which the “activity change, negative = inhibition” value was 2.71%.
Turning to `Cc1ccc2c(c1)C1CN(C)CCC1N2` (stereo not given), the Potency was 4.25 µM (active).
On to `NCC(O)c1ccc(O)cc1` (stereo not given), for which the “activity change, negative = inhibition” value is 11.6%.
On the same count and under the same terms, next, `C[C@]12CCC(=O)C(O)=C1CC[C@@H]1[C@@H]2CC[C@]2(C)C(=O)CC[C@@H]12`: -15.1%.
On to `CC(=O)[C@H]1CC[C@H]2[C@@H]3CC[C@H]4C[C@](C)(O)CC[C@]4(C)[C@H]3CC[C@]12C`, for which the Potency was 1.23 µM (active).
On the same count and under the same terms, the value for `Clc1ccc(CCC(Cn2ccnc2)Sc2c(Cl)cccc2Cl)cc1` (stereo not given) was 0.55 µM (active).
Still for that read-out and setting: the value for `CCN(CC)CCOC(=O)C(O)(c1ccccc1)c1ccccc1` was 5.49 µM (active).
`C[C@H]1O[C@@H](O[C@H]2[C@@H](O)C[C@H](O[C@H]3[C@@H](O)C[C@H](O[C@H]4CC[C@@]5(C)[C@H](CC[C@@H]6[C@@H]5CC[C@]5(C)[C@@H](C7=CC(=O)OC7)CC[C@]65O)C4)O[C@@H]3C)O[C@@H]2C)C[C@H](O)[C@@H]1O`: the “activity change, negative = inhibition” value is 0.783%.
On the same count and under the same terms, the value for `C[C@@H]1O[C@@H](O[C@H]2C[C@@H](O)[C@]3(CO)[C@H]4[C@H](O)C[C@]5(C)[C@@H](C6=CC(=O)OC6)CC[C@]5(O)[C@@H]4CC[C@]3(O)C2)[C@H](O)[C@H](O)[C@H]1O` was -4.97%.
Take `NCC(CC(=O)O)c1ccc(Cl)cc1` (stereo not given): the activity change, negative = inhibition was 14.3% [at 0.91 µM].
`CC[N+]1(C)CCCC(OC(=O)C(O)(c2ccccc2)c2ccccc2)C1` (stereo not given): the Potency is 2.75 µM (active).
With `Cc1cccc(C)c1NC(=O)CN1CCCC1=O`, the “activity change, negative = inhibition” value was 6.24%.
For the compound `NCCc1cc(O)c(O)cc1O`, the “activity change, negative = inhibition” value is -19.9%.
For the compound `O=C(O)c1ccc2[nH]cc(CCCCN3CC=C(c4ccccc4)CC3)c2c1`, the Potency is 15.5 µM (active).
Still for that read-out and setting: the value for `Cc1cccc(C)c1NC1=NCCCS1` was 15.5 µM (active); that for `CCC(COC(=O)c1cc(OC)c(OC)c(OC)c1)(c1ccccc1)N(C)C` (stereo not given) was 0.389 µM (active); that for `CCOC(=O)C1(c2ccccc2)CCN(CCC(C#N)(c2ccccc2)c2ccccc2)CC1` was 1.74 µM (active).
Regarding `Cc1ccc(S(=O)(=O)N[C@@H](CCCCN)C(=O)CCl)cc1`, the Potency is 17.2 µM (active).
In the case of `Cn1c(CCCC(=O)O)nc2cc(N(CCCl)CCCl)ccc21`, the “activity change, negative = inhibition” value was 7.09%.
As for `C#CCN(C)[C@H](C)Cc1ccccc1`, the Potency was 13.8 µM (active).
Still for that read-out and setting: next, `CC[C@@H](CO)NC(=O)[C@@H]1C=C2c3cccc4c3c(cn4C)C[C@H]2N(C)C1`: 12.3 µM (active).
As to `C=C1C[C@@H]2[C@H](CC[C@]3(C)C(=O)CC[C@@H]23)[C@@]2(C)C=CC(=O)C=C12`, the “activity change, negative = inhibition” value was -8.88%.
The same measure, in the same setting: next, `C[C@]12CC[C@H]3[C@@H](CCC4=CC(=O)CC[C@@H]43)[C@@H]1CC[C@@H]2OC(=O)CCc1ccccc1`: -14.3%; `O=C(NC(O)C(Cl)(Cl)Cl)NC(O)C(Cl)(Cl)Cl` (stereo not given): 4.21%.
Regarding `N[C@@H](Cc1ccc(N(CCCl)CCCl)cc1)C(=O)O`, the Potency is 19.5 µM (active).
As to `CNC(=O)N1N=C(c2ccc(N)cc2)c2cc3c(cc2CC1C)OCO3` (stereo not given), the “activity change, negative = inhibition” value was -13.9%.
`COc1ccc(C(=O)c2c(C)n(CCN3CCOCC3)c3ccccc23)cc1`: the Potency is 12.3 µM (active).
For `Oc1cccc2cccnc12`, the Potency entry was “inactive”.
Take `Cc1sc2c(c1C)C(c1ccc(Cl)cc1)=N[C@@H](CC(=O)OC(C)(C)C)c1nnc(C)n1-2`: the “activity change, negative = inhibition” value was -24.9%.
Same read-out and setting: the value for `Oc1ccccc1-c1ccccc1` was -19.9%; that for `Cn1cc(C2=C(c3cn(C4CCN(Cc5ccccn5)CC4)c4ccccc34)C(=O)NC2=O)c2ccccc21` was -4.14%.
